Only some compounds are listed: those with a hit (about 3.4% of all), similar ones and a draw of the others.
MITF inh = MITF inhibitors, primary screen, biochemical, AlphaScreen, human; inhibition, % at 2.6 µM; Microphthalmia-associated transcription factor (Homo sapiens), O75030; actives 0.91% (n = 650,000); AlphaScreen MITF homodimerization, bead proximity signal; AID 1259374, 2018; in the data active = inhibition above about 50%;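 note: 0% = vehicle wells with protein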
Target sequence (O75030 whole entry, looked up): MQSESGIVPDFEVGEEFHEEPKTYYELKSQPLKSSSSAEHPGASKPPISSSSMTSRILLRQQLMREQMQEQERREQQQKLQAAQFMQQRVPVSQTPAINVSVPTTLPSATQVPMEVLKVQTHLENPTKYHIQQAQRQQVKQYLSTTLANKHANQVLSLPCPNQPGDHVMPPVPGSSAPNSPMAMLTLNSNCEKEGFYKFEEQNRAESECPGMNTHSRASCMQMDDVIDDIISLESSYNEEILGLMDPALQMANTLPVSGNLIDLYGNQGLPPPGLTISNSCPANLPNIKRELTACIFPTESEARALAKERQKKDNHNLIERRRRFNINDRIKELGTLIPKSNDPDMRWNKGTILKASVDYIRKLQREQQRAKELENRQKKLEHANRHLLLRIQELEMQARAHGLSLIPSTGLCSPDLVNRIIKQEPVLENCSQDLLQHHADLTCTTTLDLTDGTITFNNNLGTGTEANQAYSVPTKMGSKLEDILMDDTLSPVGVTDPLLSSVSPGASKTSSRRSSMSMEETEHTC
FBW7 activator = FBW7 E3 ligase activators, primary screen, biochemical, AlphaScreen, human; AlphaScreen FBW7–phospho-cyclin E peptide binding, activator screen; F-box/WD repeat-containing protein 7 (Homo sapiens), Q969H0; normalized activity (activation), % at 26.1 µM; actives 0.13% (n = 650,000); AID 1259310, 2017; in the data active = normalized activity above about 1.9%;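 note: purified mutant Fbw7 with reduced substrate affinity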
GPR151 activ = activators of human GPR151, primary screen, cell-based, PathHunter beta-arrestin, luminescence; G-protein coupled receptor 151 (Homo sapiens), Q8TDV0; actives 1% (n = 650,000); activation, % at 11.2 µM; AID 1508602, 2020; PathHunter beta-arrestin GPR151 cells; in the data active = activation above about 4.9%;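 note: 0% = median of compound wells and 100% = cells with positive control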
TEAD-YAP inh = TEAD-YAP interaction inhibition, primary screen, TEAD-YAP interaction inhibitor project, luminescence, HEK-TIYL cells | inhibition, % at 9.12 µM | actives 1.4% (n = 640,000) | TEAD-Gal4/YAP UAS-luciferase luminescence; in the data active = inhibition above about 32%;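 note: 0% = median of test compound wells and 100% = reference inhibitor wells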
MITF inh conf = MITF inhibitors, retest of hits, confirmation, biochemical, AlphaScreen, triplicate | shares compounds with MITF inh | AlphaScreen MITF homodimerization, biotin/His-MITF beads | inhibition, % at 2.6 µM | actives 16% (n = 4,700) | AID 1259372, 2018;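 active = inhibition above a cutoff derived from the DMSO control wells, cut at about 28% in these data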;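 note: 0% = MITF dimer wells with DMSO only; inhibitors lower the bead chemiluminescence by keeping MITF from dimerizing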
AS interf DR = AlphaScreen optical interference compounds, dose response, counter-screen, biochemical, HTS; shares compounds with MITF inh; AlphaScreen optical interference counterscreen, cell-free; IC50, µM; actives 6% (n = 480); AID 1259373, 2018; call rule not given here
AlphaScreen intf2 = AlphaScreen optical interference compounds, counter-screen for MITF inhibitor project, biochemical, triplicate. actives 7.6% (n = 4,700). shares compounds with MITF inh. AID 1259376, 2018. inhibition, % at 2.6 µM. LysRS AlphaScreen counterscreen, signal interference;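 active = inhibition above a cutoff derived from the DMSO control wells, cut at about 30% in these data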
Active calls of the source: *; . = no result given.

SMILES	MITF inh	FBW7 activator	GPR151 activ	TEAD-YAP inh	MITF inh conf	AlphaScreen intf2	others
COc1ccc(-c2cnc(SCC(=O)NC(C)C)n2-c2ccccc2)cc1	10	0	2	-4	.	.
CC(=O)c1nnn(-c2nonc2N)c1C	9	0	3	0	.	.
CCNc1nc(NCc2nc3ccccc3[nH]2)c2ncn(-c3ccccc3)c2n1	8	0	2	-1	.	.
O=C(Nc1ccc(Oc2ccccc2)cc1)c1ccnc(-c2cccs2)c1	57*	0	-1	6	53*	-6	AS interf DR=>6.7
Cc1cc(C)nc(N2CCC(NCCCn3ccnc3)CC2)n1	2	0	0	6	.	.
COc1ccc(NC(=O)C2(N(Cc3ccccc3)C(=O)Cc3nc(N)n[nH]3)CCCCC2)cc1	22	0	-2	-6	.	.
CCOc1ccc(CN2CCC(C(=O)NCc3ccc(C)cc3)CC2)cc1	54*	0	0	12	8	18
COc1ccc(C(=O)N2CCC(C(=O)NCc3ccc(Cl)cc3)CC2)cc1	20	0	-1	14	.	.
CN1CCC(N(C)Cc2ccc(F)c(Br)c2)CC1	54*	1	-1	-12	18	17
Cc1ccc2c(c1)c(=O)c1ccccc1n2CC(=O)Nc1ccc(F)cc1F	77*	0	-1	-1	4	5
CCOc1ccc(S(=O)(=O)Nc2ccc(F)c(F)c2F)cc1	2	0	0	1	.	.
C/C(CC(=O)Nc1ccccc1)=N\NC(=O)CC#N	57*	-1	2	-9	61*	35*
COc1cc(C(=O)NCCC(=O)NC2CCCCCCC2)cc(OC)c1OC	78*	0	-1	7	-1	1
CC(C)(C)c1csc(CN2CCN(CC(=O)N3CCOCC3)CC2)n1	54*	0	-1	-3	0	4
CCc1cc(C(=O)Cc2ccc(OC)cc2)c(O)cc1O	-6	0	1	1	.	.
CSc1cccc(NC(=O)CN(c2ccc3c(c2)OCO3)S(C)(=O)=O)c1	-8	0	0	-2	.	.
COc1cc(OC)c(NS(=O)(=O)c2cc3c(cc2C)N(C)CCO3)cc1Cl	4	0	3	-4	.	.
COc1cc(CN2CCC(C(=O)N3CCN(Cc4ccccc4)CC3)CC2)ccc1O	60*	0	0	2	-1	0
O=C(CN1CCN(C2CCCCC2)CC1)Nc1ccc(C(=O)N2CCOCC2)cc1	56*	1	-1	-1	10	13
COc1ccc(CN2CCN(CCCc3ccccc3)CC2)c(OC)c1	74*	0	-1	-2	7	15
Cn1nnnc1Sc1ccc([N+](=O)[O-])cc1C(=O)NCC12CC3CC(CC(C3)C1)C2	-6	0	1	19	.	.
COc1cc(/C=C2\C(C)=C([N+](=O)[O-])CS2(=O)=O)ccc1O	87*	0	-1	-2	76*	0	AS interf DR=>6.5
COc1ccc2c(c1)C(C)CC(C)(C)N2C(=O)CNCCN1CCOCC1 (configuration not stated)	88*	0	1	1	9	18
O=C1CCCN1CCCNCC(=O)N1c2ccccc2Sc2ccccc21	76*	0	-1	3	-16	-1
C=C(C)CNC(=S)Nc1ccccn1	-5	0	0	9	.	.
CCOC(=O)c1ccccc1NC(=O)C(C)N(c1ccc(Cl)cc1)S(C)(=O)=O (configuration not stated)	14	0	-2	4	.	.
COc1ccccc1-n1cc(C(=O)NCC(=O)Nc2cccc(C(F)(F)F)c2)c2ccccc2c1=O	5	0	-1	0	.	.
